Among the data in PubChem BioAssay AID720486 (Milwaukee Institute for Drug Discovery, 2013) are inhibition values, retold here.

The assay concerns the target Single-stranded DNA-binding protein (Escherichia coli (strain K12)) (UniProt P0AGE0). The assay can be described thus: E. coli SSB-DNA binding inhibitors, counter-screen for HCV NS3 helicase inhibitor project, biochemical, fluorescence polarization, selected ChemBridge compounds (AID 720486).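 Further: displacers lower Cy5 polarization so higher inhibition means more SSB displaced.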 To be noted: E. coli SSB binding Cy5-dT15, fluorescence polarization; at 100 µM; hits give high values. For orientation: The purpose of a counterscreen is to sort out artefacts and off-target activity.

This is one part of the list. Activity calls are given as the source filed them.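 How the source made its calls: active means inhibition of at least 50%; inactive means the rest.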

Chain of Single-stranded DNA-binding protein (Escherichia coli (strain K12)) (P0AGE0 whole entry, looked up): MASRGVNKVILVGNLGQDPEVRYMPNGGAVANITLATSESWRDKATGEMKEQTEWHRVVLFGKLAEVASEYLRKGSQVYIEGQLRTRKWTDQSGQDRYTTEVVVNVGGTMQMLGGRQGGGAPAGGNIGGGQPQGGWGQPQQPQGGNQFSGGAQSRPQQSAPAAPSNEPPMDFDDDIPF

As for `CCOc1cc(C=C2C(=O)NC(=O)NC2=O)cc(Br)c1OCCOc1ccccc1C`, the inhibition is 36.9% (inactive).

By inhibition is commonly meant the relative decrease from the control value, in per cent.
